Measured values published in PubChem BioAssay (Tox21).
Records with an inconclusive call do not appear. A call without a number means that no potency is given here. Some compounds were tested as several samples or in several runs, with calls that do not always agree. Activity calls are given as the source filed them. The call rests on the fitted dose curve; in most records, active means well fitted cell-killing curve with a large enough effect in the repeat runs; inconclusive means weak or mixed curves; inactive means flat fitted curve, though single readings scatter.

Assay: qHTS assay to identify small molecule antagonists of the estrogen receptor beta (ER-beta) signaling pathway - cell viability counter screen (AID 1259382); further: nearly all actives have a fitted effect of over 55% in size
Conditions: ER-beta-UAS-bla HEK293T viability, CellTiter-Glo luminescence, 16 h; series mostly up to 92.4 µM; activity change, negative = cytotoxicity: at the top concentration
Source text: U.S. Tox21 Program National Center for Advancing Translational Sciences [NCATS] NIH Chemical Genomics Center [NCGC] U.S. Environmental Protection Agency [EPA] National Institutes of Environmental Health Sciences [NIEHS] National Toxicology Program [NTP] U.S. Food and Drug Administration [FDA] Tox21 Assay Overview: Estrogen receptor (ER), a nuclear hormone receptor, plays an important role in development, metabolic homeostasis and reproduction. Two subtypes of ER, ER-alpha and ER-beta, have similar expression patterns with some uniqueness in both types. Endocrine disrupting chemicals (EDCs) and their interactions with steroid hormone receptors like ER causes disruption of normal endocrine function. To identify the compounds that inhibit ER signaling, an ER-beta-UAS-bla GripTite cell line (Life Technologies, Madison, WI, USA) containing a beta-lactamase reporter gene under the control of an UAS response element was used to screen Tox21 10K compound library. The cytotoxicity of the Tox21 compound library against the ER-beta-bla cell line was tested in parallel by measuring the cell viability using CellTiter-Glo assay in the same wells.
Tox21 Assay Protocol Summary: ER-beta-UAS-bla HEK293T cells were dispensed at 2,000 cells/4 uL of assay medium containing 2% charcoal stripped FBS per well into black wall/clear-bottom 1536-well plates using a Multidrop Combi (ThermoFisher Scientific, Waltham, MA) dispenser. After the assay plates were incubated at a 37C and 5% CO2 for 6 hr, 23 nL of compounds dissolved in DMSO, positive controls or DMSO only was transferred to the assay plate by a Pintool station (Kalypsys, San Diego, CA), followed by addition of 1 uL (1nM as final concentration) of 17-beta-estradiol (E2) in assay medium using a Flying Reagent Dispenser (FRD, Aurora Discovery, San Diego, CA). The plates were incubated at 37C and 5% CO2 for 16 hr. Then 1 uL of LiveBLAzer B/G FRET substrate was added using a Flying Reagent Dispenser, the plates were incubated at room temperature for 2 hours, and fluorescence intensity was measured by an Envision plate reader (PerkinElmer, Shelton, CT). For cell viability readout that measures cytotoxicity, 4 uL/well of CellTiter-Glo reagent was added into the assay plates using a FRD. After 30 min incubation at room temperature, the luminescence intensity in the plates was measured using a ViewLux (PerkinElmer) plate reader.
Potency means the concentration at half of the fitted maximal effect.

| SMILES | Potency | activity change, negative = cytotoxicity |
| --- | --- | --- |
| O=c1[nH]c2ccccc2c(=O)o1 | inactive | – |
| Cn1cc(-c2ccccc2)c(=O)c(-c2cccc(C(F)(F)F)c2)c1 | inactive | – |
| Cc1ccc(N)cc1Cl | inactive | – |
| CCCCN(CCCC)SN(C)C(=O)Oc1cccc2c1OC(C)(C)C2 | inactive | – |
| C=CC(N)=O | inactive | – |
| [N-]=[N+]=[N-] | inactive | – |
| [O-][Cl+2]([O-])O | inactive | – |
| CN(C)N=O | inactive | – |
| Clc1cccc(Cl)c1Cl | inactive | – |
| c1ccc2c(c1)oc1ccccc12 | inactive | – |
| COc1ccc2c3c1O[C@H]1[C@@H](O)C=C[C@H]4[C@@H](C2)N(C)CC[C@@]341 | inactive | – |
| CC(C)(C)OOC(=O)c1ccccc1 | inactive | – |
| CCNc1nc(NC(C)(C)C)nc(SC)n1 | inactive | – |
| Nc1c(Cl)c(Cl)nc(C(=O)O)c1Cl | inactive | – |
| NCC(O)c1ccc(O)cc1 (stereo not given) | inactive | – |
| CCCN(CCC)c1c([N+](=O)[O-])cc(C(F)(F)F)cc1[N+](=O)[O-] | inactive | – |
| CNC(=O)Oc1ccccc1OC(C)C | inactive | – |
| CCOP(OCC)OCC | inactive | – |
| OC(O)C(Cl)(Cl)Cl | inactive | – |
| CCC[N+](=O)[O-] | 23.9 µM (active) and inactive | – |

| SMILES | Potency | activity change, negative = cytotoxicity |
| --- | --- | --- |
| C=CCO | inactive | – |
| CCC[CH2][Sn]([Cl])([Cl])[Cl] | inactive | – |
| CCCCN(CC)C(=O)SCCC | inactive | – |
| O=[N+]([O-])c1ccc([As](=O)(O)O)cc1 | inactive | – |
| O=C(NC(=O)c1c(F)cccc1F)Nc1cc(Cl)c(OC(F)(F)C(F)C(F)(F)F)cc1Cl (stereo not given) | inactive | – |
| COC(=O)c1ccccc1N | inactive | – |
| CC(C)C#N | inactive | – |
| CN(C)CCO | inactive | – |
| Clc1ccccc1Cl | inactive | – |
| CC(C)OC(=O)Nc1cccc(Cl)c1 | inactive | – |
| COCCl | inactive | – |
| CC(Br)C(=O)O (stereo not given) | inactive | – |
| O=NN1CCCCCCC1 | inactive | – |
| COC(=O)c1ccccc1C(=O)OC | inactive | – |
| Nc1ccc(Oc2ccc(N)cc2)cc1 | – | -27.1% (inactive) |
| C1CC2OC2CC1C1CO1 (stereo not given) | inactive | – |
| O=c1ccc(=O)[nH][nH]1 | inactive | – |
| C=C(C)CCl | inactive | – |
| ClCCBr | inactive | – |
| CCNc1nc(NC(C)C)nc(SC)n1 | inactive | – |
